Source: PubChem BioAssay AID1619 (SRMLSC, 2009)
The whole screen tested about 220,000 compounds, of which about 830 (0.38%) were called active.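 How the source made its calls: active means compound inhibiting the enzyme by more than half at any dose during confirmatory dose-response retesting; inconclusive means strong single-dose inhibitors picked by rank but not retested; inactive means the rest.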 The list is a sample of the results. Entries with a potency or affinity are not part of this list.

Target: Leucine aminopeptidase (Plasmodium falciparum (isolate 3D7)) (UniProt Q8IL11)
Sequence (Q8IL11 whole entry, looked up): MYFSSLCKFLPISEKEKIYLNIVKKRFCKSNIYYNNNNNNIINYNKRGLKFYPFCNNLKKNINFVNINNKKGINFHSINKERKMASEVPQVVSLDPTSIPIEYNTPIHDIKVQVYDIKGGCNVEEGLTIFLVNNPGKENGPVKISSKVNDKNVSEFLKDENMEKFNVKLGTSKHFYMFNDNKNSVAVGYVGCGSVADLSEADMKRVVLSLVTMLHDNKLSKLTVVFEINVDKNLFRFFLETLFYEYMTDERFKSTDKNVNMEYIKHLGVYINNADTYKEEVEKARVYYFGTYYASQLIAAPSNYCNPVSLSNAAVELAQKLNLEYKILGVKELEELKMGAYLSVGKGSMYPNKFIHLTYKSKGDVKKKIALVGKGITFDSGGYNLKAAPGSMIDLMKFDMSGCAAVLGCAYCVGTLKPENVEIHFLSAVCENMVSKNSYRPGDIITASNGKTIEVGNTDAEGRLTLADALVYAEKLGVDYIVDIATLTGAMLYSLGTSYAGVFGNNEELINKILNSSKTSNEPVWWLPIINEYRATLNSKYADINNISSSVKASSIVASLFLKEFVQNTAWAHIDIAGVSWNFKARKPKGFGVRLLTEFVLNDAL
Assay: P. falciparum M17LAP inhibitors, primary screen, biochemical, fluorogenic H-Leu-NHMec substrate, 1536-well (AID 1619);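 further: plate controls were full reaction with DMSO carrier for no effect and no enzyme background for full effect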
Settings: recombinant M17LAP, H-Leu-NHMec fluorogenic kinetic assay; at 30 µM; hits give high values

inhibition, inactive:
COc1cc(C(=O)Nc2ccccc2-c2nnn(CC(N)=O)n2)cc(OC)c1OC -3.22%
C=CCn1c(-c2cccnc2Cl)nc2cc(Cl)c(Cl)cc21 -5.48%
Cc1noc(C)c1C(=O)NCCCc1ccccc1 6.89%
Cc1cc(C(=O)OCC(=O)N2c3ccccc3CC2C)c(C)o1 (stereo not drawn) -1.01%
Cc1cc(C(=O)OCC(=O)N2CC(C)CC(C)C2)c(C)o1 (stereo not drawn) 40.9%
O=C(O)c1cc2c(ccc3ccccc32)o1 6.36%
O=C(CCC1COc2ccccc2O1)NCC1COc2ccccc2O1 (stereo not drawn) 15.9%
O=C(Cn1ccc2ccccc2c1=O)NCC1COc2ccccc2O1 (stereo not drawn) 10.9%
O=C(CN1C(=O)C2C3C=CC(C3)C2C1=O)NCc1ccccc1 (stereo not drawn) 18.9%
Cc1nn(C)c(C)c1S(=O)(=O)N1CCC(C(=O)NCC2COc3ccccc3O2)CC1 (stereo not drawn) 17.1%
Cn1c(=O)oc2cc(S(=O)(=O)N3CCC(C(=O)NCC4COc5ccccc5O4)CC3)ccc21 (stereo not drawn) 3.08%
CCC1Oc2ccc(C)cc2N(CC(=O)NCC2COc3ccccc3O2)C1=O (stereo not drawn) 16.1%
Cn1c(C(=O)O)c(CC(=O)Nc2ccc3c(c2)OCCO3)c2ccccc21 -6.24%
Cn1c(=O)cc(SCC(=O)NCC2COc3ccccc3O2)c2ccccc21 (stereo not drawn) -4.89%
CCOc1ccc(NC(=O)CSc2nc3c([nH]c4ccccc43)c(=O)n2C)cc1 1.51%
CC(C)(C)c1cn(-c2ccccc2)c(=S)[nH]1 1.06%
O=c1c(Cc2ccc(F)cc2)c(O)ccn1Cc1ccc(F)cc1 -0.83%
CS(=O)(=O)N1CCC(C(=O)O)CC1 -6.86%
CCOC(=O)c1c(NC(=O)CC2SC(N)=NC2=O)sc2c1CCC(C)C2 (stereo not drawn) 3.54%
COC(=O)C(NC(=O)C(C)Oc1ccccc1)C(C)C (stereo not drawn) 1.41%
COc1ccc(C2=NN(c3nc(C(=O)O)cs3)C(O)(C(F)(F)F)C2)c(OC)c1 (stereo not drawn) 26.5%
CN(C)S(=O)(=O)c1ccc(Cl)c(NC(=O)COC(=O)c2cc(-c3ccccc3)nc3ccccc23)c1 15.3%
C[C@H](NC(=O)OCc1ccccc1)C(=O)NNC(=O)[C@H](Cc1ccccc1)NC(=O)OC(C)(C)C 12.1%
COc1cc(C2/C(=C(\O)c3cc(C)ccc3C)C(=O)C(=O)N2CCN(C)C)ccc1O (stereo not drawn) -5.88%
Cc1ccc2nc(-c3ccc(NC(=O)CN4CCN(C(=O)c5ccco5)CC4)cc3)sc2c1 4.66%
O=C(CN1CCN(Cc2ccccc2)CC1)NCC1COc2ccccc2O1 (stereo not drawn) 17%
O=C(CN1C(=O)c2ccccc2C1=O)NCC1CCCO1 (stereo not drawn) 10.2%
CC1CCCCC1NC(=O)COC(=O)c1ccc(N(C)C)cc1 (stereo not drawn) -9.99%
CCOC(=O)C1C(=O)NC(N2CCN(CC)CC2)=NC1c1ccccc1 (stereo not drawn) 2.42%
Nc1nc(SCC(=O)Nc2ccc(Cl)cc2)[nH]c(=O)c1-c1ccccc1 13.7%
COc1ccccc1NC(=O)CSc1nc(O)c(Cc2ccccc2)c(=O)[nH]1 35.1%
COc1ccc(-c2noc(CSc3nc(N)c(-c4ccccc4)c(=O)[nH]3)n2)cc1 10.2%
Nc1nc(SCC(=O)Nc2ccccc2)[nH]c(=O)c1-c1ccccc1 8.35%
COc1ccc(-c2noc(CSc3nc(N)c(-c4ccccc4)c(=O)[nH]3)n2)cc1OC -5.97%
COc1ccc(Cc2c(O)nc(SC)n(C(C)=O)c2=O)cc1 -1.99%
O=C(CSc1nc(O)c(Cc2ccccc2)c(=O)[nH]1)Nc1ccccc1 51.3%
COc1ccc(-n2c(SCC(=O)N3CCOCC3)nc(O)c(Cc3ccccc3)c2=O)cc1 20.3%
CCOCCCNC(=O)CCNC(=O)c1cc(OC)c(OC)c(OC)c1 3.56%
CCN(CC)S(=O)(=O)c1ccc(C(=O)NCCN2C(=O)S/C(=C\c3cccnc3)C2=O)cc1 -4.15%
[N-]=C=C1C(=S)NC(=O)[C@H]([n+]2ccccc2)[C@H]1c1ccc(Cl)cc1 6.14%
COc1cc(NC(=O)c2ccccc2Cl)c(OC)cc1NC(=O)CN1CCCCC1 13.6%
CC(=O)Nc1ccc(C(=O)CSc2nnnn2C2CCCC2)cc1 11.4%
O=C(Cc1ccccc1)NCC(=O)OC(c1ccccc1)c1ccccc1 0.75%
OC(C#CCN1CCCC1)c1ccccc1 (stereo not drawn) 9.35%
O=S(=O)(c1ccccc1)n1ccc2cccnc21 7.22%
Cc1ccc(S(=O)(=O)CCC(=O)NCc2ccccc2Cl)cc1 22.9%
Cc1ccc(C)c2nc3sc(C(=O)N4CCCc5ccccc54)c(N)c3cc12 8.65%
O=C1C2C(c3ccccc3)C=CC(c3ccccc3)C2C(=O)N1C1CCCCC1 (stereo not drawn) 4.34%
COCCn1c(SCC(=O)Nc2cccc(OC)c2)nc2c(oc3ccccc32)c1=O -1.96%
COc1cccc(NC(=O)CSc2ncnc3c2oc2ccccc23)c1 2.46%
CCC(Sc1ncccc1C(=O)Oc1cccc([N+](=O)[O-])c1)C(=O)Nc1ccccc1OC (stereo not drawn) 46.5%
CSc1cccc(NC(=O)CSc2ncccc2C(=O)Oc2cccc([N+](=O)[O-])c2)c1 53%
CCOC(=O)c1cccnc1SCC(=O)Nc1ccc(C)cc1 3.41%
CCN(C(=O)CSc1ncccc1C(=O)Oc1cccc([N+](=O)[O-])c1)c1cccc(C)c1 -2.44%
O=C(N1CCCCC1)N1CCCN(C(=O)N2CCCCC2)CC1 7.89%
O=C(COc1ccc2ccccc2c1)Nc1ccc(S(=O)(=O)N2CCCCCC2)cc1 -9.55%
Cc1ccc(C(=O)Nc2nccs2)cc1 2.76%
O=C(Nc1nc(=O)c2ccccc2s1)c1ccccc1 6.62%
Cc1ccc(C(=O)Nc2nnc(C)s2)cc1 11.4%
CC(=O)Cc1nsc(NC(=O)c2ccccc2)n1 9.29%
CC(C)CCC1(CCNC(=O)c2cccs2)CCOC(C)(C)C1 (stereo not drawn) 0.32%
Cc1ccc(S(=O)(=O)n2nc(-c3ccco3)nc2N)cc1 -3.51%
O=C(NCCSCc1ccccc1)c1cc(S(=O)(=O)N2CCOCC2)ccc1F 6.12%
CC(C(O)C12CC3CC(CC(C3)C1)C2)N1CCCCC1 (stereo not drawn) 9.11%
Cc1nn(-c2ccccc2)c(C)c1/C=C/C(=O)OC(C)C(=O)Nc1ncc(Cl)cc1Cl (stereo not drawn) -12.7%
Cc1cc(=O)n(CNC(=O)c2ccccc2)c(=S)[nH]1 -9.25%
O=C(CSc1nncs1)Nc1ccc2c(c1)OCCO2 23.5%
CCC(C)c1c(O)nc(SCC(=O)Nc2ccccc2)[nH]c1=O (stereo not drawn) 25.4%
O=C(CSc1nccc(=O)[nH]1)Nc1ccc2c(c1)OCCO2 -0.7%
Nc1cc(=O)[nH]c(SCC(=O)Nc2ccc3c(c2)CCC3)n1 53.8%
O=C(CSc1nc2ccccc2[nH]1)Nc1ccc2c(c1)CCC2 1.81%
O=C(CSc1nc2ccc(Cl)cc2[nH]1)Nc1ccc2c(c1)CCC2 3.87%
CC(C)Cc1c(O)nc(SCC(=O)Nc2ccc3c(c2)CCC3)[nH]c1=O 54.1%
Cn1cnnc1SCC(=O)Nc1ccc2c(c1)CCC2 42.8%
Cc1coc(C)c1C(=O)CC1(O)C(=O)Nc2cc(Cl)cc(Cl)c21 (stereo not drawn) -6.03%
Cc1ccc(S(=O)(=O)N(C)C)cc1NC(=O)COc1ccc(-c2nnco2)cc1 -1.3%
CC(NS(=O)(=O)c1ccc([N+](=O)[O-])cc1)C(=O)NN (stereo not drawn) 5.26%
O=C1NC(=S)N/C1=C/c1cccn1-c1ccc([N+](=O)[O-])cc1 -21%
COc1ccc(OC)c(/C=C/C(=O)OCC(=O)Nc2ccc(Cl)c(S(=O)(=O)N(C)C)c2)c1 5.28%
Cc1cc(C)n(C(=O)c2ccc(C)o2)n1 6.21%
Cc1ccc(S(=O)(=O)c2ccc(NN)cc2)cc1 20.8%
Cc1ccc(C2N(c3nccs3)C(=O)C3CCCN32)cc1 (stereo not drawn) -15.4%
Fc1ccc(COc2ccccc2C(=S)N2CCCC2)cc1 10.6%
CN(C)S(=O)(=O)c1ccc(C(=O)NCc2ccccn2)cc1 -3.48%
CC(=O)NS(=O)(=O)c1ccc(NS(=O)(=O)c2ccc(F)cc2)cc1 -13%
Cc1ccc(S(=O)(=O)NC(=O)Nc2cc(C)ccc2F)cc1 -4.66%
CC(=O)NS(=O)(=O)c1ccc(N=c2ssc3c2-c2cc(C)ccc2NC3(C)C)cc1 55%
Cc1cc2c(cc1C)-c1c(ssc1=Nc1ccc(S(N)(=O)=O)cc1)C(C)(C)N2 -1.4%
Cc1nn(-c2ccc(Cl)c(Cl)c2Cl)c(=O)c2ccccc12 -4.32%
N#CC(C#N)=Cc1ccc(OC(=O)c2ccccn2)cc1 15.9%
COc1cc2c(cc1OC)C1(Nc3c-2c(-c2ccccc2)nn3-c2ccccc2)C(=O)Nc2ccccc21 (stereo not drawn) 0.95%
O=C(COC(=O)c1cnccn1)Nc1ccc2c(c1)OCO2 13.5%
CCOc1ccc(CCNC(=O)CN(C)S(=O)(=O)c2ccc3c(c2)CCC(=O)N3)cc1OCC -8.18%
